Experimental data taken from PubChem BioAssay (EPA / NIEHS).
Active and inactive are the calls of the source. The calls were made as follows: active = hit-call score of the fitted dose curve at least 0.9, where 1 is the maximum; inactive = score below 0.9.

experiment: CCTE_Mundy_HCI_Cortical_NOG_NeuriteLength: CCTE's Neurite Outgrowth Assay in rat cortical cells for Neurite Length, Mundy Lab (AID 2284213);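 as to AC50: neurites imaged about 48 to 50 h after chemical exposure began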
Outline: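 Neurite length was read by high-content imaging of βIII-tubulin-labelled neurites in rat primary cortical cultures. Activity was fitted relative to DMSO.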

Row | SMILES | AC50 | outcome
1 | C[n+]1ccc(-c2cc[n+](C)cc2)cc1 | 29.8 µM (active) | –
2 | CCOP(=S)(OCC)SCS(=O)C(C)(C)C (stereo not given) | – | inactive
3 | O=C(O)CNCP(=O)(O)O | – | inactive
4 | C#CCN(C)[C@H](C)Cc1ccccc1 | – | inactive
5 | Cn1nc(C(F)(F)F)c(CS(=O)(=O)C2=NOC(C)(C)C2)c1OC(F)F | 66.8 µM (active) | –
6 | CC1(C)C(C=C(Cl)c2ccc(Cl)cc2)C1C(=O)OC(C#N)c1ccc(F)c(Oc2ccccc2)c1 (stereo not given) | 50 µM (active) | –
7 | CCOP(=O)(Oc1cnc(C(C)(C)C)nc1)OC(C)C (stereo not given) | – | inactive
8 | CC1(C)[C@H](C=C(Cl)Cl)[C@H]1C(=O)OCc1c(F)c(F)cc(F)c1F | 78.2 µM (active) | –
9 | CC(=O)[O-].CC(=O)[O-].O.O.O.[Pb+2] | – | inactive
10 | CC1(C)C(C=C(Cl)Cl)C1C(=O)O[C@H](C#N)c1cccc(Oc2ccccc2)c1 (stereo not given in full) | 82 µM (active) | –
11 | CCOP(=O)(OCC)OC(Cl)C(Cl)(Cl)Cl (stereo not given) | – | inactive
12 | CCOP(=O)(OCC)SCSC(C)(C)C | 49.5 µM (active) | –
13 | CC1(C)[C@@H](C=C(Cl)Cl)[C@@H]1C(=O)O[C@@H](C#N)c1ccc(F)c(Oc2ccccc2)c1 | – | inactive
14 | COP(=O)(OC)SCN1C(=O)c2ccccc2C1=O | – | inactive
15 | CC(=O)[O-].[Tl+] | 75.3 µM (active) | –

experiment: CCTE_Mundy_HCI_Cortical_Synap_Neur_Matur_NeuriteLength: CCTE's Synaptogenesis and Neurite Maturation Assay in rat cortical cells for Neurite Length, Mundy Lab (AID 2284214)
Outline: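 Rat cortical neurons, AraC at DIV 5; compound + media change DIV 7, end DIV 12 (288.33 h). Fix, MAP2/synaptophysin/Hoechst immunostain, automated HCI of neurite length vs DMSO.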

Row | SMILES | AC50 | outcome
16 | C[n+]1ccc(-c2cc[n+](C)cc2)cc1 | 0.966 µM (active) | –
17 | CCOP(=S)(OCC)SCS(=O)C(C)(C)C (stereo not given) | – | inactive
18 | O=C(O)CNCP(=O)(O)O | – | inactive
19 | C#CCN(C)[C@H](C)Cc1ccccc1 | – | inactive
20 | Cn1nc(C(F)(F)F)c(CS(=O)(=O)C2=NOC(C)(C)C2)c1OC(F)F | 28 µM (active) | –
21 | CC1(C)C(C=C(Cl)c2ccc(Cl)cc2)C1C(=O)OC(C#N)c1ccc(F)c(Oc2ccccc2)c1 (stereo not given) | 61.6 µM (active) | –
22 | CCOP(=O)(Oc1cnc(C(C)(C)C)nc1)OC(C)C (stereo not given) | – | inactive
23 | CC1(C)[C@H](C=C(Cl)Cl)[C@H]1C(=O)OCc1c(F)c(F)cc(F)c1F | 9.91 µM (active) | –
24 | CC(=O)[O-].CC(=O)[O-].O.O.O.[Pb+2] | – | inactive
25 | CC1(C)C(C=C(Cl)Cl)C1C(=O)O[C@H](C#N)c1cccc(Oc2ccccc2)c1 (stereo not given in full) | 11 µM (active) | –
26 | CCOP(=O)(OCC)OC(Cl)C(Cl)(Cl)Cl (stereo not given) | – | inactive
27 | CCOP(=O)(OCC)SCSC(C)(C)C | – | inactive
28 | CC1(C)[C@@H](C=C(Cl)Cl)[C@@H]1C(=O)O[C@@H](C#N)c1ccc(F)c(Oc2ccccc2)c1 | – | inactive
29 | COP(=O)(OC)SCN1C(=O)c2ccccc2C1=O | – | inactive
30 | CC(=O)[O-].[Tl+] | 23.8 µM (active) | –
